# Reference: PubChem BioAssay AID1159580 (chemical genetic matrix, 2015)
# About 2,000 (36%) of roughly 5,500 compounds were called active. Not shown: some 18% with an inconclusive outcome. The list shows a part of the results. Values without a mark were called inactive. No stated cut-off is given here; in the data, active means normalized growth mostly below about 0.91 (no sharp cut-off); inconclusive means no clear call, values can overlap the other calls; inactive means mostly above about 0.92.
# Test: chemical genetic growth profiling, strain panel (AID 1159580);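 further: tested at 20 µM; growth read once vehicle control cultures reached saturation at 30 °C; 1 = growth at the plate median or of vehicle wells; lower values mean less growth of the strain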
# Conditions: S. cerevisiae deletion strains, growth OD
smiles,measurement,setting,value
CC(=O)OCC(=O)[C@H]1CCC2C3CCC4=CC(=O)CC[C@]4(C)C3CC[C@@]21C (some centres not stated),normalized growth,"locus YJR043C, strain POL32, active compounds read low",0.797 (active)
same,normalized growth,"locus YJR066W, strain TOR1, active compounds read low",0.956
same,normalized growth,"locus YKL009W, strain mrt4, active compounds read low",0.909
same,normalized growth,"locus YKL068W, active compounds read low",0.956
same,normalized growth,"locus YKL085W, strain MDH1 (second series), active compounds read low",0.934
same,normalized growth,"locus YKL085W, strain MDH1, active compounds read low",0.934
same,normalized growth,"locus YKL160W, strain elf1, active compounds read low",0.964
same,normalized growth,"locus YKR001C, strain vps1, active compounds read low",0.777 (active)
same,normalized growth,"locus YKR026C, strain gcn3, active compounds read low",0.977
same,normalized growth,"locus YKR091W, strain srl3, active compounds read low",0.98
same,normalized growth,"locus YLL001W, strain dnm1, active compounds read low",0.985
same,normalized growth,"locus YLL026W, active compounds read low",0.992
same,normalized growth,"locus YLL041C, strain sdh2, active compounds read low",0.986
same,normalized growth,"locus YLR027C, strain aat2, active compounds read low",0.97
same,normalized growth,"locus YLR039C, strain RIC1, active compounds read low",0.772
same,normalized growth,"locus YLR058C, strain SHM2, active compounds read low",0.942
same,normalized growth,"locus YLR102C, strain apc9, active compounds read low",0.956
same,normalized growth,"locus YLR113W, strain HOG1, active compounds read low",0.951
same,normalized growth,"locus YLR221C, strain rsa3, active compounds read low",0.972
same,normalized growth,"locus YLR258W, strain gsy2, active compounds read low",0.958
same,normalized growth,"locus YLR262C, strain YPT6 (second series), active compounds read low",1.04
same,normalized growth,"locus YLR262C, strain YPT6, active compounds read low",0.754
same,normalized growth,"locus YLR268W, strain sec22, active compounds read low",0.919
same,normalized growth,"locus YLR320W, strain mms22, active compounds read low",0.881
same,normalized growth,"locus YLR330W, strain CHS5, active compounds read low",0.864 (active)
same,normalized growth,"locus YLR342W, strain FKS1 (second series), active compounds read low",0.726 (active)
same,normalized growth,"locus YLR342W, strain FKS1, active compounds read low",0.926
same,normalized growth,"locus YLR357W, strain rsc2, active compounds read low",1.02
same,normalized growth,"locus YLR370C, strain arc18, active compounds read low",0.958
same,normalized growth,"locus YLR371W, strain rom2, active compounds read low",0.966
same,normalized growth,"locus YLR384C, strain iki3, active compounds read low",0.987
same,normalized growth,"locus YLR418C, strain cdc73, active compounds read low",0.691 (active)
same,normalized growth,"locus YML016C, strain PPZ1, active compounds read low",0.962
same,normalized growth,"locus YML032C, strain rad52, active compounds read low",0.896 (active)
same,normalized growth,"locus YML120C, strain ndi1, active compounds read low",0.979
same,normalized growth,"locus YML124C, strain tub3, active compounds read low",0.938
same,normalized growth,"locus YMR058W, strain fet3, active compounds read low",0.959
same,normalized growth,"locus YMR078C, strain ctf18, active compounds read low",0.923
same,normalized growth,"locus YMR125W, strain sto1, active compounds read low",0.986
same,normalized growth,"locus YMR129W, active compounds read low",0.985
same,normalized growth,"locus YMR205C, strain PFK2, active compounds read low",0.909
same,normalized growth,"locus YMR223W, strain ubp8, active compounds read low",0.905
same,normalized growth,"locus YMR231W, strain pep5, active compounds read low",0.988
same,normalized growth,"locus YMR307W, strain GAS1, active compounds read low",0.744
same,normalized growth,"locus YNL067W, strain RPL9B, active compounds read low",0.965
same,normalized growth,"locus YNL071W, strain lat1, active compounds read low",0.923
same,normalized growth,"locus YNL153C, strain GIM3, active compounds read low",0.962
same,normalized growth,"locus YNL183C, strain NPR1, active compounds read low",0.961
same,normalized growth,"locus YNL209W, strain ssb2, active compounds read low",0.979
same,normalized growth,"locus YNL233W, strain BNI4, active compounds read low",0.871
same,normalized growth,"locus YNL248C, strain rpa49, active compounds read low",0.945
same,normalized growth,"locus YNL250W, strain rad50, active compounds read low",0.978
same,normalized growth,"locus YNL271C, strain bni1, active compounds read low",0.938
same,normalized growth,"locus YNL298W, strain CLA4, active compounds read low",0.893 (active)
same,normalized growth,"locus YNL307C, strain MCK1, active compounds read low",0.596 (active)
same,normalized growth,"locus YNL322C, strain KRE1 (second series), active compounds read low",0.951
same,normalized growth,"locus YNR049C, strain mso1, active compounds read low",0.989
same,normalized growth,"locus YNR052C, strain pop2, active compounds read low",0.986
same,normalized growth,"locus YOL012C, strain htz1",1.17
same,normalized growth,"locus YOL147C, strain pex11, active compounds read low",0.93 (active)
same,normalized growth,"locus YOR001W, strain rrp6, active compounds read low",0.999
same,normalized growth,"locus YOR061W, strain CKA2, active compounds read low",0.943
same,normalized growth,"locus YOR069W, strain VPS5, active compounds read low",0.983
same,normalized growth,"locus YOR070C, strain gyp1, active compounds read low",0.974
same,normalized growth,"locus YOR080W, strain dia2, active compounds read low",0.987
same,normalized growth,"locus YOR083W, strain WHI5, active compounds read low",0.9
same,normalized growth,"locus YOR106W, strain vam3, active compounds read low",0.941
same,normalized growth,"locus YOR136W, strain idh2, active compounds read low",0.965
same,normalized growth,"locus YOR144C, strain elg1, active compounds read low",0.929 (active)
same,normalized growth,"locus YOR184W, strain ser1, active compounds read low",0.759 (active)
same,normalized growth,"locus YOR231W, strain MKK1, active compounds read low",0.983
same,normalized growth,"locus YOR265W, strain rbl2, active compounds read low",0.98
same,normalized growth,"locus YOR270C, strain vph1, active compounds read low",0.734 (active)
same,normalized growth,"locus YOR290C, strain snf2, active compounds read low",0.961
same,normalized growth,"locus YOR316C, strain cot1, active compounds read low",0.947
same,normalized growth,"locus YPL051W, strain arl3, active compounds read low",0.968
same,normalized growth,"locus YPL055C, strain LGE1, active compounds read low",0.861
same,normalized growth,"locus YPL078C, strain atp4, active compounds read low",0.903
same,normalized growth,"locus YPL106C, strain sse1, active compounds read low",1.04
same,normalized growth,"locus YPL240C, strain hsp82, active compounds read low",0.982
same,normalized growth,"locus YPL241C, strain CIN2, active compounds read low",0.963
same,normalized growth,"locus YPL256C, strain CLN2, active compounds read low",1.01
same,normalized growth,"locus YPR119W, strain clb2, active compounds read low",0.948
same,normalized growth,"locus YPR141C, strain kar3, active compounds read low",0.954
same,normalized growth,"locus YPR163C, strain tif3, active compounds read low",0.916
same,normalized growth,"locus YPR167C, strain met16, active compounds read low",0.921 (active)
same,normalized growth,"strain wtn01, active compounds read low",0.949
